This is part of a sample that, as a whole, favours compounds with a hit. Of some 79,000 tested, about 15% had one in any assay. A number with no mark means an inactive call. Active and inactive are the calls of the source. Cut-off read from the data, not from the text of the source: active = growth inhibition above about 70%; inactive = the rest.
Experiments:
[1] = NCI Yeast Anticancer Drug Screen. Data for the rad50 strain (AID 155);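 note: 0% = growth of vehicle-only cultures of the same strain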; conditions: S. cerevisiae rad50 strain growth inhibition, hits give high values
Outline: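 A DNA repair-deficient yeast mutant serves as the test organism; compound-induced growth inhibition is calculated against vehicle-treated cells.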

[2] = NCI Yeast Anticancer Drug Screen. Data for the mec2-1 strain (AID 157); conditions: S. cerevisiae mec2-1 strain, hits give high values
Outline: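 Readout is yeast growth inhibition, normalised to vehicle-treated controls, in the mec2-1 strain exposed to compound.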

[3] = NCI Yeast Anticancer Drug Screen. Data for the sgs1 mgt1 strain (AID 161);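 note: 0% = growth of cultures given vehicle only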; conditions: S. cerevisiae sgs1 mgt1 strain, hits give high values
Outline: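 Growth of a repair-deficient yeast mutant was monitored after compound treatment and expressed as inhibition relative to vehicle-treated cultures.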

[4] = NCI Yeast Anticancer Drug Screen. Data for the cln2 rad14 strain (AID 165);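 note: 0% = growth equal to vehicle treated cultures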; conditions: S. cerevisiae cln2 rad14 strain, hits give high values
Outline: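 Relative to vehicle controls, growth inhibition of compound-treated cln2 rad14 yeast was recorded.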

[5] = NCI Yeast Anticancer Drug Screen. Data for the bub3 strain (AID 167); conditions: S. cerevisiae bub3 mutant strain, hits give high values
Outline: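 Inhibition values come from growth of compound-treated mutant yeast normalised to vehicle-treated controls.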

[6] = NCI Yeast Anticancer Drug Screen. Data for the mlh1 rad18 strain (AID 175); conditions: S. cerevisiae mlh1 rad18 strain growth inhibition, hits give high values
Outline: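 Test agents were incubated with a yeast strain of defined genotype (DNA damage repair defect). Inhibition of growth was derived by comparison with vehicle-exposed cultures.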

[7] = at 5.0 µM (retest, dose inferred, filed as 0.5)
[8] = at 50.0 µM (retest, dose inferred, filed as 5.0)

With CCOC(=O)c1ccc(O)c(C=O)c1 the growth inhibition [1, 7] was -103%, the growth inhibition [1, 8] was 90% (active) and the growth inhibition ([1]; at 50.0 µM) was 99.2% (active). For the same molecule, the growth inhibition [2, 7] was -29%, the growth inhibition [2, 8] was 98% (active) and the growth inhibition ([2]; at 50.0 µM) was 99.6% (active). The growth inhibition [3, 7] was -35%, the growth inhibition [3, 8] was 98% (active) and the growth inhibition ([3]; at 50.0 µM) was 99.3% (active). The growth inhibition [4, 7] was -28%, the growth inhibition [4, 8] was 98% (active) and the growth inhibition ([4]; at 50.0 µM) was 99% (active). The growth inhibition [5, 7] was -49%, the growth inhibition [5, 8] was 98% (active) and the growth inhibition ([5]; at 50.0 µM) was 98.6% (active). For the same molecule, the growth inhibition [6, 7] was -83%, the growth inhibition [6, 8] was 98% (active) and the growth inhibition ([6]; at 50.0 µM) was 99.5% (active).
With CCCCCCCCCCCCCCCC(=O)NCCN(C)C the growth inhibition [1, 7] was -2%, the growth inhibition [1, 8] was 98% (active) and the growth inhibition ([1]; at 50.0 µM) was 98.7% (active). The growth inhibition [2, 7] was -2%, the growth inhibition [2, 8] was 99% (active) and the growth inhibition ([2]; at 50.0 µM) was 97% (active). For the same molecule, the growth inhibition [3, 7] was 23%, the growth inhibition [3, 8] was 98% (active) and the growth inhibition ([3]; at 50.0 µM) was 56.8%. For the same molecule, the growth inhibition [4, 7] was -3%, the growth inhibition [4, 8] was 99% (active) and the growth inhibition ([4]; at 50.0 µM) was 88.8% (active). The growth inhibition [5, 7] was -5%, the growth inhibition [5, 8] was 99% (active) and the growth inhibition ([5]; at 50.0 µM) was 97% (active). The growth inhibition [6, 7] was 1%, the growth inhibition [6, 8] was 98% (active) and the growth inhibition ([6]; at 50.0 µM) was 98.8% (active).
With CCCCC(O)(c1ccccc1)C(O)(c1ccccc1)c1c(F)c(F)c(F)c(F)c1F (stereo not given) the growth inhibition [1, 7] was 17%, the growth inhibition [1, 8] was 99% (active) and the growth inhibition ([1]; at 50.0 µM) was 81.1% (active). The growth inhibition [2, 7] was -3%, the growth inhibition [2, 8] was 99% (active) and the growth inhibition ([2]; at 50.0 µM) was 96.6% (active). The growth inhibition [3, 7] was -5%, the growth inhibition [3, 8] was 98% (active) and the growth inhibition ([3]; at 50.0 µM) was 99% (active). For the same molecule, the growth inhibition [4, 7] was 1%, the growth inhibition [4, 8] was 98% (active) and the growth inhibition ([4]; at 50.0 µM) was 97.3% (active). For the same molecule, the growth inhibition [5, 7] was -8%, the growth inhibition [5, 8] was 96% (active) and the growth inhibition ([5]; at 50.0 µM) was 98.6% (active). For the same molecule, the growth inhibition [6, 7] was -4%, the growth inhibition [6, 8] was 99% (active) and the growth inhibition ([6]; at 50.0 µM) was 97.2% (active).
With O=S1(=O)C(Br)=Cc2ccccc21 the growth inhibition [1, 7] was 16%, the growth inhibition [1, 8] was 99% (active) and the growth inhibition ([1]; at 50.0 µM) was 99.3% (active). For the same molecule, the growth inhibition [2, 7] was -6%, the growth inhibition [2, 8] was 99% (active) and the growth inhibition ([2]; at 50.0 µM) was 99.3% (active). For the same molecule, the growth inhibition [3, 7] was 25%, the growth inhibition [3, 8] was 99% (active) and the growth inhibition ([3]; at 50.0 µM) was 98.7% (active). The growth inhibition [4, 7] was 17%, the growth inhibition [4, 8] was 99% (active) and the growth inhibition ([4]; at 50.0 µM) was 97.7% (active). For the same molecule, the growth inhibition [5, 7] was 13%, the growth inhibition [5, 8] was 99% (active) and the growth inhibition ([5]; at 50.0 µM) was 99.4% (active). For the same molecule, the growth inhibition [6, 7] was 23%, the growth inhibition [6, 8] was 99% (active) and the growth inhibition ([6]; at 50.0 µM) was 98.7% (active).
For CC[n+]1c(/C=C/c2ccc(N(C)C)cc2)ccc2ccccc21, the growth inhibition [1, 7] was -5%, the growth inhibition [1, 8] was 99% (active) and the growth inhibition ([1]; at 50.0 µM) was 99% (active). For the same molecule, the growth inhibition [2, 7] was 23%, the growth inhibition [2, 8] was 99% (active) and the growth inhibition ([2]; at 50.0 µM) was 99.2% (active). The growth inhibition [3, 7] was -2%, the growth inhibition [3, 8] was 99% (active) and the growth inhibition ([3]; at 50.0 µM) was 98% (active). The growth inhibition [4, 7] was -5%, the growth inhibition [4, 8] was 98% (active) and the growth inhibition ([4]; at 50.0 µM) was 99% (active). For the same molecule, the growth inhibition [5, 7] was 1%, the growth inhibition [5, 8] was 99% (active) and the growth inhibition ([5]; at 50.0 µM) was 98.8% (active). The growth inhibition [6, 7] was 13%, the growth inhibition [6, 8] was 99% (active) and the growth inhibition ([6]; at 50.0 µM) was 98.5% (active).
With CC(C)Nc1nc(NC(C)C)c2cnn(-c3ccccc3)c2n1 the growth inhibition [1, 7] was 0%, the growth inhibition [1, 8] was 55% and the growth inhibition ([1]; at 50.0 µM) was 96.7% (active). For the same molecule, the growth inhibition [2, 7] was 1%, the growth inhibition [2, 8] was 69% and the growth inhibition ([2]; at 50.0 µM) was 83.9% (active). The growth inhibition [3, 7] was 2%, the growth inhibition [3, 8] was 95% (active) and the growth inhibition ([3]; at 50.0 µM) was 98.5% (active). For the same molecule, the growth inhibition [4, 7] was -10%, the growth inhibition [4, 8] was 24% and the growth inhibition ([4]; at 50.0 µM) was 88.3% (active). The growth inhibition [5, 7] was 1%, the growth inhibition [5, 8] was 68% and the growth inhibition ([5]; at 50.0 µM) was 81.7% (active). The growth inhibition [6, 7] was 3%, the growth inhibition [6, 8] was 74% (active) and the growth inhibition ([6]; at 50.0 µM) was 95.5% (active).
With O=Cc1cc2ccccc2cc1C=O the growth inhibition [1, 7] was 88% (active), the growth inhibition [1, 8] was 96% (active) and the growth inhibition ([1]; at 50.0 µM) was 86% (active). For the same molecule, the growth inhibition [2, 7] was 94% (active), the growth inhibition [2, 8] was 97% (active) and the growth inhibition ([2]; at 50.0 µM) was 87.3% (active). For the same molecule, the growth inhibition [3, 7] was 84% (active), the growth inhibition [3, 8] was 96% (active) and the growth inhibition ([3]; at 50.0 µM) was 87.2% (active). The growth inhibition [4, 7] was 87% (active), the growth inhibition [4, 8] was 95% (active) and the growth inhibition ([4]; at 50.0 µM) was 88.8% (active). The growth inhibition [5, 7] was 94% (active), the growth inhibition [5, 8] was 96% (active) and the growth inhibition ([5]; at 50.0 µM) was 86.5% (active). The growth inhibition [6, 7] was 93% (active), the growth inhibition [6, 8] was 95% (active) and the growth inhibition ([6]; at 50.0 µM) was 86.2% (active).
With C=C1C(=O)OC2CC3(C)CC(O)C(O)C(=C)C3CC12 (stereo not given) the growth inhibition [1, 7] was 0%, the growth inhibition [1, 8] was 6% and the growth inhibition ([1]; at 50.0 µM) was 91.2% (active). The growth inhibition [2, 7] was 1%, the growth inhibition [2, 8] was 6% and the growth inhibition ([2]; at 50.0 µM) was 94.7% (active). The growth inhibition [3, 7] was -1%, the growth inhibition [3, 8] was 14% and the growth inhibition ([3]; at 50.0 µM) was 93.1% (active). For the same molecule, the growth inhibition [4, 7] was -2%, the growth inhibition [4, 8] was 5% and the growth inhibition ([4]; at 50.0 µM) was 91.5% (active). The growth inhibition [5, 7] was 0%, the growth inhibition [5, 8] was 8% and the growth inhibition ([5]; at 50.0 µM) was 93% (active). For the same molecule, the growth inhibition [6, 7] was 1%, the growth inhibition [6, 8] was 9% and the growth inhibition ([6]; at 50.0 µM) was 92.2% (active).
For CC(C)=CC(=O)OC(CCCc1ccccc1)c1ccc2c(c1)OCO2 (stereo not given), the growth inhibition [1, 7] was 5%, the growth inhibition [1, 8] was -5% and the growth inhibition ([1]; at 50.0 µM) was -4.6%. It also gave a growth inhibition [2, 7] of 7%, a growth inhibition [2, 8] of -16% and a growth inhibition ([2]; at 50.0 µM) of -13.2%. It also gave a growth inhibition [3, 7] of -6%, a growth inhibition [3, 8] of 9% and a growth inhibition ([3]; at 50.0 µM) of -4.75%. For the same molecule, the growth inhibition [4, 7] was 0%, the growth inhibition [4, 8] was 3% and the growth inhibition ([4]; at 50.0 µM) was 0.35%. The growth inhibition [5, 7] was 35%, the growth inhibition [5, 8] was 33% and the growth inhibition ([5]; at 50.0 µM) was 50%. It also gave a growth inhibition [6, 7] of 2%, a growth inhibition [6, 8] of 14% and a growth inhibition ([6]; at 50.0 µM) of -8.25%.
Work on CCCCCCCCCCCCCCCCCC[N+](C)(C)Cc1ccc(C[N+](C)(C)CCCCCCCCCCCCCCCCCC)cc1 yielded a growth inhibition [1, 7] of -5%, a growth inhibition [1, 8] of 22% and a growth inhibition ([1]; at 50.0 µM) of 1.5%. It also gave a growth inhibition [2, 7] of -3%, a growth inhibition [2, 8] of 7% and a growth inhibition ([2]; at 50.0 µM) of 35.3%. For the same molecule, the growth inhibition [3, 7] was 5%, the growth inhibition [3, 8] was 51% and the growth inhibition ([3]; at 50.0 µM) was 71.3% (active). For the same molecule, the growth inhibition [4, 7] was -2%, the growth inhibition [4, 8] was -9% and the growth inhibition ([4]; at 50.0 µM) was 44.9%. It also gave a growth inhibition [5, 7] of -4%, a growth inhibition [5, 8] of 11% and a growth inhibition ([5]; at 50.0 µM) of 5.05%. It also gave a growth inhibition [6, 7] of -3%, a growth inhibition [6, 8] of 26% and a growth inhibition ([6]; at 50.0 µM) of 8.2%.
